The campaign covered roughly 190,000 compounds. About 1,300 (0.68%) were called active. This is one part of a sample in which actives are shown more often than they occur. No stated cut-off is given here; in the data, active means inhibition above about 50%; inactive means the rest.

The record followed here is PubChem BioAssay AID1220 (Sanford-Burnham Center for Chemical Genomics, 2008).

The target in the assay is Mannose-6-phosphate isomerase (Homo sapiens) (UniProt P34949). Description: human PMI inhibitors, high substrate, primary screen, biochemical, fluorescence intensity, high mannose 6-phosphate (AID 1220). The settings on record: recombinant PMI enzyme, coupled fluorescence intensity; at 20 µM; stronger effect = higher value.
Chain of Mannose-6-phosphate isomerase (Homo sapiens) (P34949 whole entry, looked up): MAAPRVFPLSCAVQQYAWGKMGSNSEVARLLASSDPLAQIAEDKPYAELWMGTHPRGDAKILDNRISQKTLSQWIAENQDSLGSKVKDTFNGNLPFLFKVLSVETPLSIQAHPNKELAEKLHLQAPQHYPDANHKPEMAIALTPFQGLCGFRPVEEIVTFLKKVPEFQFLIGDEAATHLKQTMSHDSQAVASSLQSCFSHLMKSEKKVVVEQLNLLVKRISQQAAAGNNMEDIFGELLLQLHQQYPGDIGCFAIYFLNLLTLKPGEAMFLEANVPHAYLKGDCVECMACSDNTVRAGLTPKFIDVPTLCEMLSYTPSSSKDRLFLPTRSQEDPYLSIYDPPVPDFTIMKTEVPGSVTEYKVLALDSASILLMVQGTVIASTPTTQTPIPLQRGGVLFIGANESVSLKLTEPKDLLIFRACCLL
Turning to `Nc1ncc(Br)cc1N=Cc1ccccc1`, the inhibition was 24.6% (inactive). On to `O=C(CN1CCCCCC1)Nc1ccc(F)c(F)c1`, for which the inhibition is -9.6% (inactive). Regarding `CCOc1ccccc1NC(=O)COC(=O)C(CC)c1ccccc1` (centres undefined), the inhibition was 64.5% (active). Take `CCc1cc(C(=O)N2CCCC(CCC(=O)NCc3cccc(OC)c3)C2)no1` (centres undefined): the inhibition was -5.8% (inactive). Turning to `Cc1nc2sc(C(c3ccccc3)N3CCOCC3)c(O)n2n1` (centres undefined), the inhibition was 3.4% (inactive). In the case of `CN1C(=O)c2cccc3c(Cl)ccc(c23)C1=O` it was -5.2% (inactive); in that of `COc1cc2c(C(=O)N3CCN(C)CC3)c(C)oc2cc1Br`, 11.7% (inactive). As to `O=C(Nc1ccccc1N1CCOCC1)C1Cc2ccccc2CN1C(=O)c1ccco1` (centres undefined), the inhibition was -3.5% (inactive).

In the case of `CCOC(=O)c1cnc2c(C#N)c(C)nn2c1-c1ccccc1`, the inhibition is 3.5% (inactive).

Consider `COc1ccc(-n2nc3c(N)n[nH]c3cc2=O)cc1`, for which the inhibition was -97.5% (inactive).

With `CCN(CC)c1ccc(/C=N/N2CCN(Cc3ccc(C)cc3C)CC2)c(O)c1`, the inhibition is 39.8% (inactive). Turning to `O=C1CN(C(=O)COC(=O)/C=C/c2ccco2)c2ccccc2N1`, the inhibition is 1.6% (inactive). In the case of `Nc1cc2c(cc1[N+](=O)[O-])OCCO2` it was 7.1% (inactive); in that of `Cc1ccc(C2CC(=O)N3CN(Cc4ccco4)CSC3=C2C#N)cc1` (centres undefined), 62.6% (active); in that of `O=C(NCC1CCCCC1)C1CCCN(C(=O)NC2CCCCC2)C1` (centres undefined), -1.6% (inactive). Turning to `CCC(=O)NC(/C=C/c1ccccc1)c1cc([N+](=O)[O-])c2cccnc2c1O` (centres undefined), the inhibition is 46.8% (inactive). In the case of `Cc1ccc2nsnc2c1S(=O)(=O)Nc1cccc2nsnc12` it was 50.1% (active). In the case of `CCOC(=O)N1CCN(C(=O)CS(=O)(=O)c2cn(Cc3ccccc3Cl)c3ccccc23)CC1` it was 3.6% (inactive); in that of `O=C1CC(N2CCN(c3ccccc3)CC2)C(=O)N1c1ccc2c(c1)OCO2` (centres undefined), -2% (inactive).

With `CC1(C)Cc2ccccc2C2=C(C(=O)N3CCCCCC3)C(=O)C(=O)N21`, the inhibition is 60.5% (active).

For the compound `CCC1Sc2ccccc2N(CC(=O)NCc2ccc3c(c2)OCO3)C1=O` (centres undefined), the inhibition is -3.8% (inactive). Regarding `Cc1noc(C)c1S(=O)(=O)N1CCC(C(=O)NCCCN2CC(C)CC(C)C2)CC1` (centres undefined), the inhibition was 54.6% (active). Regarding `CCOC(=O)C1CCCN(C(=O)Nc2cccc(Cl)c2)C1` (centres undefined), the inhibition was 2.6% (inactive). In the case of `CCOc1c(O)ccc(C2NC(=O)NC(C)=C2C(=O)OC)c1[N+](=O)[O-]` (centres undefined) it was 50.9% (active); in that of `O=C(NNc1nc(-c2ccccc2)c2cc(Br)ccc2n1)c1ccc(S(=O)(=O)N2CCCCC2)cc1`, -0.2% (inactive). As to `CCOC(=O)C1=C(CSc2nc(C)cc(C)c2C#N)OC(N)=C(C#N)C1c1cccs1` (centres undefined), the inhibition is 55.7% (active).

Regarding `Cc1cc(/C=C2\NC(=O)N(Cc3ccc(Cl)cc3)C2=O)c(C)n1C`, the inhibition is -58.7% (inactive). As to `Cc1cccc(NC2SC(=O)NC2=O)c1` (centres undefined), the inhibition is 0.9% (inactive). As to `Cc1cccn2c(=O)c(C=Nc3ccccc3)c(NCc3ccco3)nc12`, the inhibition is -12.9% (inactive).

Turning to `COc1cc(C2C3=C(CCCC3=O)Nc3ccc4ncccc4c32)ccc1O` (centres undefined), the inhibition was 27.4% (inactive).

Take `O=C(NC1CCCCC1)Oc1cccc2ccccc12`: the inhibition was 61.4% (active). For the compound `COC(=O)c1cn(CC(=O)NC2CCCCCC2)c2ccccc12`, the inhibition was 4.4% (inactive). In the case of `CCOC(=O)c1c(C)[nH]c(C)c1C(=O)COC(=O)c1ccc(S(=O)(=O)N(CC)CC)cc1` it was 4.4% (inactive). In the case of `Cc1cc2n(n1)SC(Nc1cccc3ccccc13)N2` (centres undefined) it was 54.1% (active); in that of `CCOC(=O)/C(=N\O)C1=NC(C)(C)Cc2ccccc21`, -11.3% (inactive); in that of `Cc1cnc(C(=O)OCC(=O)N2CCN(C(=O)c3ccco3)CC2)cn1`, 6.1% (inactive). In the case of `C=CCN(C(=O)CCC(=O)Nc1cc(C)on1)C(C(=O)NC1CCCC1)c1cccnc1` (centres undefined) it was 12.1% (inactive). For `COc1ccccc1NC(=O)c1ccc(-c2ccccc2[N+](=O)[O-])o1`, the inhibition was 52.9% (active). Turning to `COc1ccc(Cl)cc1NC(=O)NC1CCCCC1`, the inhibition was -2.2% (inactive). Take `Cc1c(Cl)cccc1NC(=O)Nc1ccc(C(N)=O)cc1`: the inhibition is 3.7% (inactive). For the compound `CC1(C)Oc2ccc(C(=O)N3CCOCC3)cc2N(CC(=O)Nc2ccccc2)C1=O`, the inhibition is 6.6% (inactive).

For `COc1ccc2c(c1)c1ncn(Cc3ccco3)c(=O)c1n2C`, the inhibition is 0.7% (inactive).

As to `O=C1CN(C(=O)c2cccs2)c2ccccc2N1`, the inhibition is 3.1% (inactive). As for `COc1ccccc1-n1c(CNC(=O)c2cccc([N+](=O)[O-])c2C)n[nH]c1=S`, the inhibition is -7.8% (inactive). As for `CCN=c1scc(C)n1/N=C/c1ccsc1`, the inhibition was 2.6% (inactive). In the case of `C/C(=N\NS(=O)(=O)c1ccc(C)c([N+](=O)[O-])c1)c1ccc2c(c1)OCO2` it was -16.6% (inactive); in that of `CN1CCN(CC(O)(c2ccc(Cl)cc2)c2ccc(Cl)cc2)CC1`, 55.4% (active). For `CCOC(=O)c1c(-c2ccncc2)csc1N`, the inhibition is 23.1% (inactive). In the case of `Cc1nc2ccc(NC(=S)NC3CC3)cc2nc1C` it was 46.4% (inactive); in that of `O=C(OC1CCN(c2ncc(C(F)(F)F)cc2Cl)CC1)c1ccc(Cl)cc1`, 7.7% (inactive); in that of `CN(CC(=O)N1CCCCC1)S(=O)(=O)c1cccc2cccnc12`, 13.4% (inactive). In the case of `CCOC(=O)Cc1csc(NC(=O)c2csc3c2CCCC3)n1`, the inhibition is 2% (inactive). As for `O=C1C=CC2C(c3ccc4c(c3)OCO4)CC1N2Cc1ccccc1` (centres undefined), the inhibition was 63.6% (active). In the case of `CC(C)OC(=O)c1cc2ccccc2[nH]1` it was 7.4% (inactive). `Cc1nc([N+](=O)[O-])c(C(=O)OCc2ccccc2Br)n1C`: the inhibition was -9.7% (inactive). In the case of `CC1(C)Oc2cc(N)c([N+](=O)[O-])cc2O1` it was 28.1% (inactive). In the case of `COC(=O)/C=C1/N/C(=N\c2nc(C)cc(C)n2)N(c2cccc(C)c2)C1=O` it was 50.4% (active); in that of `O=C(CNCC1CCCO1)N1CCN(S(=O)(=O)c2ccc3ccccc3c2)CC1` (centres undefined), -1.2% (inactive). In the case of `COc1ccc(/C=C2/CCc3ccccc3C2=O)cc1OC` it was 29.2% (inactive).

Broadly, the inhibition is the relative decrease from the control value, in per cent.
